Measured values as given in PMC7862700, “An all-to-all approach to the identification of sequence-specific readers for epigenetic DNA modifications on cytosine”.

Key:
Experiment in all cases: DAPPL (digital affinity profiling via proximity ligation, sequencing); 10 mM Tris-HCl pH 7.5, 50 mM NaCl, 1 mM DTT, 4% glycerol, room temperature, 30 min; GST-TFs on glutathione beads, 16-mer random dsDNA library, 0.1% formaldehyde crosslink after washing; high values mean tight binding
Settings in all cases: protein: recombinant; tags: N-terminal GST; dsDNA, one strand shown
FLI1 = biological target: T1, FLI1 (Homo sapiens, UniProt Q01543 1-452)
T1 sequence: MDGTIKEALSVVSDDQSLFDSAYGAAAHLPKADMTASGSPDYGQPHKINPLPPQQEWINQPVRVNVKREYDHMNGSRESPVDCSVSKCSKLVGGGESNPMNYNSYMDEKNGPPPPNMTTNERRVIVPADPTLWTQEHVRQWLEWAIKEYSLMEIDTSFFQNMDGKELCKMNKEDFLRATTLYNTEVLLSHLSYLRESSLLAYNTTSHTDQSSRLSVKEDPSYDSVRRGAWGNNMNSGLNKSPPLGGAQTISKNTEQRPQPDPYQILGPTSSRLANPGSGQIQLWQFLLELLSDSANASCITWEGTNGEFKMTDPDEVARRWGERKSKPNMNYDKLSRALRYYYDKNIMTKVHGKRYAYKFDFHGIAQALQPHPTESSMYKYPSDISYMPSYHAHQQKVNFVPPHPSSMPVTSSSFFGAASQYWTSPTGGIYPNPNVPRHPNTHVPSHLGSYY
Procedure, shortened: (§1)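 Human transcription factors carrying a GST fusion were produced in yeast, bound to glutathione beads, tagged with DNA barcodes and pooled together with a tag-only sample. Each pool was held with 200 nmole of a random double-stranded 16-mer DNA library in Tris/NaCl/DTT/glycerol buffer for 30 min at room temperature, then washed, crosslinked in 0.1% formaldehyde, proximity-ligated with BsaI/T4 ligase (1 h, 37 °C), PCR-amplified and sequenced on an Illumina NextSeq500. Binding signal is the read frequency of each hexamer for a given factor divided by its frequency in the tag-only sample.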

ELK1 = biological target: T2, ELK1 (Homo sapiens, UniProt P19419 1-428)
T2 sequence: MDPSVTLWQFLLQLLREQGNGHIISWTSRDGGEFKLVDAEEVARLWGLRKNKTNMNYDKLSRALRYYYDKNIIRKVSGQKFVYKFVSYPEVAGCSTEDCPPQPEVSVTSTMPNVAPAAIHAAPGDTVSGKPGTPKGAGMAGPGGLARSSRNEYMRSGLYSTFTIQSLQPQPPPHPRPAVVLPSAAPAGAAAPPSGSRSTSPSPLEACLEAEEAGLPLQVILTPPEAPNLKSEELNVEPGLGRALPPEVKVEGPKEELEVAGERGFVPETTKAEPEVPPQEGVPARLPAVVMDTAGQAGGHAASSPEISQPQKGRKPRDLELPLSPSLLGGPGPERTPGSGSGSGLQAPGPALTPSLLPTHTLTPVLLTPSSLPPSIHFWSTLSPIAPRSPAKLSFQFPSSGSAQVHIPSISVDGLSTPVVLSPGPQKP
Procedure, shortened: as §1

GABPA = biological target: T3, GABPA (Homo sapiens, UniProt Q06546 1-454)
T3 sequence: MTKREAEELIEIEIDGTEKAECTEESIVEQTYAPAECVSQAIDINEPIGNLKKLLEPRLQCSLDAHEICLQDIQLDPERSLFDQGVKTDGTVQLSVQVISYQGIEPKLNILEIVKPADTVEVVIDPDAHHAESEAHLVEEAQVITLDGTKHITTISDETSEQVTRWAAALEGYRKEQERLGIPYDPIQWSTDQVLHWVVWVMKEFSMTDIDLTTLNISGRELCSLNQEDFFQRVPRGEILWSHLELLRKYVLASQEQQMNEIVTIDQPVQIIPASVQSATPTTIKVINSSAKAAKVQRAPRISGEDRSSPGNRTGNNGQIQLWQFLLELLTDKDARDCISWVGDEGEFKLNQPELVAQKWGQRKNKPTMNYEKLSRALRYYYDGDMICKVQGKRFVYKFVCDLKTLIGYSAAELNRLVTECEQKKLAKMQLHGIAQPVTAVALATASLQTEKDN
Procedure, shortened: as §1

ERG = biological target: T4, ERG (Homo sapiens, UniProt P11308 1-479)
T4 sequence: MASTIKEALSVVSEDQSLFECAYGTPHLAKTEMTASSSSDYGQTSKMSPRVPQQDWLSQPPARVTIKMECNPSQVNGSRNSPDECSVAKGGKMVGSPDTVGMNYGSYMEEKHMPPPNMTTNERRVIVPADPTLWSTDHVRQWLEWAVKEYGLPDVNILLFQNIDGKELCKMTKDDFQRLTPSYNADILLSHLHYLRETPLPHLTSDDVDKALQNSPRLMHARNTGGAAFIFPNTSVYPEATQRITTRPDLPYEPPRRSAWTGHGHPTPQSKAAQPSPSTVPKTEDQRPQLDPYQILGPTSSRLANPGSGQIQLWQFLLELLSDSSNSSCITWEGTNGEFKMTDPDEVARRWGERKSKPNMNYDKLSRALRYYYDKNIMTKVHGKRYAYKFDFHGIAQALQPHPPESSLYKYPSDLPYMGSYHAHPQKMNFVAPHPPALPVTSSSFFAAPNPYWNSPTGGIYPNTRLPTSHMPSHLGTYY
Procedure, shortened: as §1

ELF1 = ELF1 (Homo sapiens, UniProt P32519 1-619)
ELF1, sequence (P32519 whole entry): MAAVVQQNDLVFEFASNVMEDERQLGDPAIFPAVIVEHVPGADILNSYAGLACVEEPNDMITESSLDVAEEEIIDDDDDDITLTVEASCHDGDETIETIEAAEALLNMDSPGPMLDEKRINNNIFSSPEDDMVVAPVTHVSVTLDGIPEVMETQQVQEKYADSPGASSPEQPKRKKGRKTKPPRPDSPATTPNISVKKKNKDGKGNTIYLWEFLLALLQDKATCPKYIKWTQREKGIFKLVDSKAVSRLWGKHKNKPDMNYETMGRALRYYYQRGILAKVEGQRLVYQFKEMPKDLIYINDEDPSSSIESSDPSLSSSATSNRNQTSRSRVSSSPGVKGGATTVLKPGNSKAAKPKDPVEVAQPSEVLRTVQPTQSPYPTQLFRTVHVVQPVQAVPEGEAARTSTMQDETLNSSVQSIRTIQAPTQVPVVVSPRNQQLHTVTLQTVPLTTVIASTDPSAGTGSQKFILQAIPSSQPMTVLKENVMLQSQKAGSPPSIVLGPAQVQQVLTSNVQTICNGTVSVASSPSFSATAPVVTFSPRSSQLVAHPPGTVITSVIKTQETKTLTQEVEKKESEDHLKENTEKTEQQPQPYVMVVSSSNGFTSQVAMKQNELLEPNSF
Procedure, shortened: as §1

EHF = biological target: T5, EHF (Homo sapiens, UniProt Q9NZC4 1-300)
T5 sequence: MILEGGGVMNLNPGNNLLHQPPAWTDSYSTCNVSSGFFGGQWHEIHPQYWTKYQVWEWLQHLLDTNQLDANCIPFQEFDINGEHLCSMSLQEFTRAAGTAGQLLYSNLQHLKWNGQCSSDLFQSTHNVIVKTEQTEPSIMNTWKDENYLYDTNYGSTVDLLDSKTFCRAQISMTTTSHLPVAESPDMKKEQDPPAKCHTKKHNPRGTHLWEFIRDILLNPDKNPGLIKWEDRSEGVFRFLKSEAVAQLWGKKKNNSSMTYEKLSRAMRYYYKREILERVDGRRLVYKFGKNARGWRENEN
Procedure, shortened: as §1

SPI1 = SPI1 (Homo sapiens, UniProt P17947 1-270)
Procedure, shortened: as §1

SPIB = SPIB (Homo sapiens, UniProt Q01892 1-262)
SPIB, sequence (Q01892 whole entry): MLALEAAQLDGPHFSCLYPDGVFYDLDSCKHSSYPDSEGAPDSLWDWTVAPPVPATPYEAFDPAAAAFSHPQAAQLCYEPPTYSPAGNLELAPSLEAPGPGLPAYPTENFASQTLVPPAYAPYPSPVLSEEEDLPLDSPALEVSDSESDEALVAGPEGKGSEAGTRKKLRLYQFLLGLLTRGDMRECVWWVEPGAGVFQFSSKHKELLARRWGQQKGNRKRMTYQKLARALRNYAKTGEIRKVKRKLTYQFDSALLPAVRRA
Procedure, shortened: as §1

ELK3 = biological target: T6, ELK3 (Homo sapiens, UniProt P41970 1-407)
T6 sequence: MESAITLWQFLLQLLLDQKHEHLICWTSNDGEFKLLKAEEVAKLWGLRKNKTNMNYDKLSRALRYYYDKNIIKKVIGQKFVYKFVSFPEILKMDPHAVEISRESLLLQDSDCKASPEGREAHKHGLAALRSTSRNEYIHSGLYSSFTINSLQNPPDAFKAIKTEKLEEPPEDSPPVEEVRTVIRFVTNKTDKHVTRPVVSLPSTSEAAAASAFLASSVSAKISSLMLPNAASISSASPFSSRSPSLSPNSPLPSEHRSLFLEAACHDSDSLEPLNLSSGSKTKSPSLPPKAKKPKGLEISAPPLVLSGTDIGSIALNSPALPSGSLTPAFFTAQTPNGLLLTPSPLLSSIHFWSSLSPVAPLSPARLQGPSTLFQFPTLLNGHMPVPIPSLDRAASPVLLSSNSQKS
Procedure, shortened: as §1

Sequence | binding signal (FLI1) | binding signal (ELK1) | binding signal (GABPA) | binding signal (ERG) | binding signal (ELF1) | binding signal (EHF) | binding signal (SPI1) | binding signal (SPIB) | binding signal (ELK3)
TAGCTA | 1.22 fold enrichment (6-mer frequency, TF over GST control) | 1.24 fold enrichment (6-mer frequency, TF over GST control) | 1.21 fold enrichment (6-mer frequency, TF over GST control) | 1.22 fold enrichment (6-mer frequency, TF over GST control) | 1.25 fold enrichment (6-mer frequency, TF over GST control) | 1.22 fold enrichment (6-mer frequency, TF over GST control) | 1.2 fold enrichment (6-mer frequency, TF over GST control) | 1.22 fold enrichment (6-mer frequency, TF over GST control) | 1.29 fold enrichment (6-mer frequency, TF over GST control)
AGCCTT | 1.12 fold enrichment (6-mer frequency, TF over GST control) | 1.11 fold enrichment (6-mer frequency, TF over GST control) | 1.01 fold enrichment (6-mer frequency, TF over GST control) | 1.11 fold enrichment (6-mer frequency, TF over GST control) | 1.2 fold enrichment (6-mer frequency, TF over GST control) | 1.15 fold enrichment (6-mer frequency, TF over GST control) | 1.12 fold enrichment (6-mer frequency, TF over GST control) | 1.21 fold enrichment (6-mer frequency, TF over GST control) | 1.03 fold enrichment (6-mer frequency, TF over GST control)
AACCAA | 1.24 fold enrichment (6-mer frequency, TF over GST control) | 1.22 fold enrichment (6-mer frequency, TF over GST control) | 1.25 fold enrichment (6-mer frequency, TF over GST control) | 1.16 fold enrichment (6-mer frequency, TF over GST control) | 1.22 fold enrichment (6-mer frequency, TF over GST control) | 1.22 fold enrichment (6-mer frequency, TF over GST control) | 1.19 fold enrichment (6-mer frequency, TF over GST control) | 1.15 fold enrichment (6-mer frequency, TF over GST control) | 1.19 fold enrichment (6-mer frequency, TF over GST control)
TATTTT | 1.3 fold enrichment (6-mer frequency, TF over GST control) | 1.3 fold enrichment (6-mer frequency, TF over GST control) | 1.34 fold enrichment (6-mer frequency, TF over GST control) | 1.39 fold enrichment (6-mer frequency, TF over GST control) | 1.31 fold enrichment (6-mer frequency, TF over GST control) | 1.44 fold enrichment (6-mer frequency, TF over GST control) | 1.35 fold enrichment (6-mer frequency, TF over GST control) | 1.32 fold enrichment (6-mer frequency, TF over GST control) | 1.36 fold enrichment (6-mer frequency, TF over GST control)
TTACAG | 1.19 fold enrichment (6-mer frequency, TF over GST control) | 1.18 fold enrichment (6-mer frequency, TF over GST control) | 1.15 fold enrichment (6-mer frequency, TF over GST control) | 1.17 fold enrichment (6-mer frequency, TF over GST control) | 1.22 fold enrichment (6-mer frequency, TF over GST control) | 1.13 fold enrichment (6-mer frequency, TF over GST control) | 1.11 fold enrichment (6-mer frequency, TF over GST control) | 1.29 fold enrichment (6-mer frequency, TF over GST control) | 1.17 fold enrichment (6-mer frequency, TF over GST control)
AAAATA | 1.17 fold enrichment (6-mer frequency, TF over GST control) | 1.12 fold enrichment (6-mer frequency, TF over GST control) | 1.18 fold enrichment (6-mer frequency, TF over GST control) | 1.19 fold enrichment (6-mer frequency, TF over GST control) | 1.19 fold enrichment (6-mer frequency, TF over GST control) | 1.13 fold enrichment (6-mer frequency, TF over GST control) | 1.18 fold enrichment (6-mer frequency, TF over GST control) | 1.23 fold enrichment (6-mer frequency, TF over GST control) | 1.17 fold enrichment (6-mer frequency, TF over GST control)
TATTGT | 1.27 fold enrichment (6-mer frequency, TF over GST control) | 1.32 fold enrichment (6-mer frequency, TF over GST control) | 1.29 fold enrichment (6-mer frequency, TF over GST control) | 1.3 fold enrichment (6-mer frequency, TF over GST control) | 1.28 fold enrichment (6-mer frequency, TF over GST control) | 1.23 fold enrichment (6-mer frequency, TF over GST control) | 1.19 fold enrichment (6-mer frequency, TF over GST control) | 1.28 fold enrichment (6-mer frequency, TF over GST control) | 1.53 fold enrichment (6-mer frequency, TF over GST control)
